Results taken from PubChem BioAssay (NCI).
Compounds without any hit were thinned out: in the full panel of roughly 83,000, 20% have a hit.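 Each cell line was grown in a 96-well plate and treated with one concentration of compound for 48 hours. Values below 10 were considered active.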 Values without a mark were called inactive. The source made the active and inactive calls.

Experiments:
Test in all cases: NCI-60 one-dose screen, 48 h (100 = growth as untreated, 0 = no growth, -100 = all killed)
NCI-H23 lung = settings: 10 µM unless noted
NCI-H226 lung = settings: 10 µM unless noted
NCI-H322M lung = settings: 10 µM unless noted
HOP-62 NSCLC = settings: 10 µM unless noted
NCI-H460 lung = settings: 10 µM unless noted
HOP-92 NSCLC = settings: 10 µM unless noted
NCI-H522 lung = settings: 10 µM unless noted
A549/ATCC NSCLC = settings: 10 µM unless noted
786-0 renal = settings: 10 µM unless noted
COLO 205 colon = settings: 10 µM unless noted
DU-145 prostate = settings: 10 µM unless noted
K-562 leukemia = settings: 10 µM unless noted
MALME-3M melanoma = settings: 10 µM unless noted
MDA-MB-231 breast = settings: 10 µM unless noted
RXF 393 renal = settings: 10 µM unless noted
SF-268 CNS = settings: 10 µM unless noted
SF-295 CNS = settings: 10 µM unless noted
SF-539 CNS = settings: 10 µM unless noted
UACC-257 melanoma = settings: 10 µM
M14 melanoma = settings: 10 µM unless noted

For `CC/C=C\C/C=C\C[C@H]1C/C=C2/C(=O)C=C[C@H]2C/C=C\CCC(=O)O1`, which growth (NCI-H23 lung) is on record?
Its growth is 7.93% (active).

And the growth (NCI-H226 lung)?
Its growth is -5.58% (active).

What about the growth (NCI-H322M lung) of the same compound?
The growth was 53.1%.

What about the growth (HOP-62 NSCLC) of the same compound?
The growth was -23.6% (active).

What about the growth (NCI-H460 lung) of the same compound?
The growth was -5.43% (active).

And the growth (HOP-92 NSCLC)?
The growth was -10% (active).

And the growth (NCI-H522 lung)?
The growth was -56% (active).

And the growth (A549/ATCC NSCLC)?
The growth was 25.2%.

What about the growth (786-0 renal) of the same compound?
Its growth is -6.65% (active).

What about the growth (COLO 205 colon) of the same compound?
Its growth is -32.4% (active).

What about the growth (DU-145 prostate) of the same compound?
The growth was 12.7%.

What about the growth (K-562 leukemia) of the same compound?
The growth was 1.48% (active).

And the growth (MALME-3M melanoma)?
Its growth is 12.4%.

What about the growth (MDA-MB-231 breast) of the same compound?
The growth was 3.22% (active).

And the growth (RXF 393 renal)?
The growth was -48% (active).

What about the growth (SF-268 CNS) of the same compound?
The growth was 12.7%.

What about the growth (SF-295 CNS) of the same compound?
The growth was 6.87% (active).

What about the growth (SF-539 CNS) of the same compound?
Its growth is 13%.

Which growth (NCI-H23 lung) does the source give for `COc1ccc(S(=O)(=O)NCCNc2nccc(-c3c(-c4ccccc4)nc4sccn34)n2)cc1` here?
Its growth is 37%.

What about the growth (NCI-H226 lung) of the same compound?
Its growth is 13.2%.

And the growth (NCI-H322M lung)?
Its growth is 45.9%.

What about the growth (HOP-62 NSCLC) of the same compound?
The growth was 64.4%.

What about the growth (NCI-H460 lung) of the same compound?
The growth was 23.6%.

What about the growth (HOP-92 NSCLC) of the same compound?
Its growth is 48.9%.

And the growth (NCI-H522 lung)?
Its growth is 41%.

What about the growth (A549/ATCC NSCLC) of the same compound?
The growth was 18.4%.

And the growth (786-0 renal)?
Its growth is 32%.

What about the growth (COLO 205 colon) of the same compound?
The growth was 1.41% (active).

And the growth (DU-145 prostate)?
Its growth is 20.2%.

And the growth (K-562 leukemia)?
The growth was 18.5%.

And the growth (MALME-3M melanoma)?
Its growth is 60.9%.

What about the growth (MDA-MB-231 breast) of the same compound?
The growth was 36.6%.

What about the growth (RXF 393 renal) of the same compound?
Its growth is 30.8%.

And the growth (SF-268 CNS)?
Its growth is 20.5%.

And the growth (SF-295 CNS)?
The growth was 16.6%.

What about the growth (SF-539 CNS) of the same compound?
Its growth is 45.3%.

What about the growth (UACC-257 melanoma) of the same compound?
Its growth is 46%.

Which growth (NCI-H23 lung) does the source give for `CCCC(C(=O)OCC)C(C)OC(=O)OCC` (configuration not stated) here?
Its growth is 100%.

What about the growth (NCI-H226 lung) of the same compound?
The growth was 101%.

And the growth (NCI-H322M lung)?
The growth was 100%.

And the growth (HOP-62 NSCLC)?
The growth was 93.3%.

What about the growth (NCI-H460 lung) of the same compound?
Its growth is 113%.

And the growth (HOP-92 NSCLC)?
Its growth is 90.2%.

And the growth (NCI-H522 lung)?
Its growth is 86.1%.

And the growth (A549/ATCC NSCLC)?
The growth was 104%.

And the growth (786-0 renal)?
The growth was 99.5%.

What about the growth (COLO 205 colon) of the same compound?
The growth was 103%.

What about the growth (DU-145 prostate) of the same compound?
Its growth is 106%.

What about the growth (K-562 leukemia) of the same compound?
The growth was 81.6%.

What about the growth (MALME-3M melanoma) of the same compound?
The growth was 85.9%.

And the growth (MDA-MB-231 breast)?
Its growth is 105%.

What about the growth (RXF 393 renal) of the same compound?
Its growth is 96.3%.

What about the growth (SF-268 CNS) of the same compound?
The growth was 96.9%.

And the growth (SF-295 CNS)?
Its growth is 84.7%.

And the growth (SF-539 CNS)?
Its growth is 107%.

What about the growth (UACC-257 melanoma) of the same compound?
Its growth is 97.5%.

How did the growth (NCI-H23 lung) turn out when `COc1ccc(OC)c(C(=O)c2oc3ccc(Br)cc3c2N)c1` was run?
The growth was 24.7%.

And the growth (NCI-H226 lung)?
The growth was 55.9%.

What about the growth (NCI-H322M lung) of the same compound?
The growth was 20.9%.

What about the growth (HOP-62 NSCLC) of the same compound?
Its growth is 33.6%.

And the growth (NCI-H460 lung)?
Its growth is 8.36% (active).

What about the growth (HOP-92 NSCLC) of the same compound?
Its growth is 4.96% (active).

What about the growth (NCI-H522 lung) of the same compound?
The growth was -2.14% (active).

What about the growth (A549/ATCC NSCLC) of the same compound?
Its growth is 12.2%.

What about the growth (786-0 renal) of the same compound?
The growth was 38%.

And the growth (COLO 205 colon)?
The growth was -16.1% (active).

And the growth (DU-145 prostate)?
The growth was 16.3%.

And the growth (K-562 leukemia)?
The growth was 8.24% (active).

And the growth (MALME-3M melanoma)?
The growth was 35.2%.

What about the growth (MDA-MB-231 breast) of the same compound?
Its growth is 29.8%.

What about the growth (RXF 393 renal) of the same compound?
Its growth is -30.1% (active).

And the growth (SF-268 CNS)?
The growth was 47.3%.

What about the growth (SF-295 CNS) of the same compound?
The growth was -35.1% (active).

What about the growth (SF-539 CNS) of the same compound?
Its growth is -44.4% (active).

What about the growth (UACC-257 melanoma) of the same compound?
Its growth is 49.9%.

What does the source list for `COc1ccc2c(c1)C(C)Cc1c(N(C)C)ncnc1N2C` (configuration not stated)?
growth (NCI-H23 lung): 52.7%; growth (NCI-H226 lung): 81.6%; growth (NCI-H322M lung): 53.9%; growth (HOP-62 NSCLC): 35.5%; growth (NCI-H460 lung): 16.1%; growth (HOP-92 NSCLC): 50.5%; growth (NCI-H522 lung): -0.111% (active); growth (A549/ATCC NSCLC): 50.5%; growth (786-0 renal): 33%; growth (COLO 205 colon): 15.8%; growth (DU-145 prostate): 53.5%; growth (K-562 leukemia): 15.1%; growth (MALME-3M melanoma): 56.4%; growth (MDA-MB-231 breast): 54.3%; growth (RXF 393 renal): 49%; growth (SF-268 CNS): 46.1%; growth (SF-295 CNS): 9.16% (active); growth (SF-539 CNS): 6.17% (active)

For `CCNCc1ccncc1`, which growth (NCI-H23 lung) is on record?
The growth was 105%.

What about the growth (NCI-H226 lung) of the same compound?
The growth was 103%.

And the growth (NCI-H322M lung)?
Its growth is 104%.

And the growth (HOP-62 NSCLC)?
Its growth is 104%.

What about the growth (NCI-H460 lung) of the same compound?
Its growth is 102%.

And the growth (HOP-92 NSCLC)?
Its growth is 107%.

And the growth (NCI-H522 lung)?
The growth was 91%.

And the growth (A549/ATCC NSCLC)?
Its growth is 99.4%.

What about the growth (786-0 renal) of the same compound?
Its growth is 97.7%.

What about the growth (COLO 205 colon) of the same compound?
Its growth is 106%.

And the growth (DU-145 prostate)?
Its growth is 108%.

And the growth (K-562 leukemia)?
Its growth is 94.5%.

And the growth (MALME-3M melanoma)?
The growth was 101%.

What about the growth (MDA-MB-231 breast) of the same compound?
The growth was 114%.

What about the growth (RXF 393 renal) of the same compound?
The growth was 112%.

And the growth (SF-268 CNS)?
Its growth is 106%.

And the growth (SF-295 CNS)?
The growth was 102%.

And the growth (SF-539 CNS)?
Its growth is 103%.

What about the growth (UACC-257 melanoma) of the same compound?
Its growth is 96.3%.

What does the source list for `CC[C@H](C)[C@H]1NC(=O)[C@@H](N[C@](C)(O)[C@@H](N)CC(C)C)[C@@H](C)OC(=O)[C@H](Cc2ccc(OC)cc2)N(C)C(=O)[C@@H]2CCCN2C(=O)[C@H](CC(C)C)NC(=O)[C@@H](C)C(=O)[C@H](C(C)C)OC(=O)C[C@@H]1O`?
growth (NCI-H23 lung): -29.6% (active); growth (NCI-H226 lung): -11.1% (active); growth (NCI-H322M lung): -22.4% (active); growth (HOP-62 NSCLC): -31.1% (active); growth (NCI-H460 lung): -11.8% (active); growth (HOP-92 NSCLC): -14.1% (active); growth (NCI-H522 lung): -37.7% (active); growth (A549/ATCC NSCLC): -22.7% (active); growth (786-0 renal): -25.5% (active); growth (COLO 205 colon): -65.1% (active); growth (DU-145 prostate): -17.5% (active); growth (K-562 leukemia): 2.2% (active); growth (MALME-3M melanoma): -21.4% (active); growth (MDA-MB-231 breast): -15.8% (active); growth (RXF 393 renal): -33.1% (active); growth (SF-268 CNS): -1.13% (active); growth (SF-295 CNS): -52.1% (active); growth (SF-539 CNS): -27.6% (active); growth (UACC-257 melanoma): -24.7% (active); growth (M14 melanoma): -75.3% (active)

How did the growth (NCI-H23 lung) turn out when `COc1ccc(S(=O)(=O)N2CCN(c3cc4c(cc3F)c(=O)c(C(=O)O)cn4C3CC3)CC2)c(OC)c1` was run?
Its growth is 97%.

And the growth (NCI-H226 lung)?
Its growth is 89%.

And the growth (NCI-H322M lung)?
The growth was 91.6%.

What about the growth (HOP-62 NSCLC) of the same compound?
Its growth is 86.6%.

And the growth (NCI-H460 lung)?
The growth was 99%.

What about the growth (HOP-92 NSCLC) of the same compound?
Its growth is 90.2%.

And the growth (NCI-H522 lung)?
The growth was 91.4%.

And the growth (A549/ATCC NSCLC)?
Its growth is 93.6%.

And the growth (786-0 renal)?
The growth was 91.5%.

What about the growth (COLO 205 colon) of the same compound?
The growth was 105%.

What about the growth (DU-145 prostate) of the same compound?
The growth was 98.3%.

What about the growth (K-562 leukemia) of the same compound?
The growth was 89.1%.

What about the growth (MALME-3M melanoma) of the same compound?
The growth was 98%.

What about the growth (MDA-MB-231 breast) of the same compound?
The growth was 101%.

What about the growth (RXF 393 renal) of the same compound?
The growth was 102%.

And the growth (SF-268 CNS)?
Its growth is 81.8%.

And the growth (SF-295 CNS)?
The growth was 91.4%.

And the growth (SF-539 CNS)?
The growth was 88.8%.

What about the growth (UACC-257 melanoma) of the same compound?
Its growth is 100%.

And the growth (M14 melanoma)?
Its growth is 92.5%.
